Assay [1] in a line: qHTS assay to identify aromatase inhibitors - cell viability counter screen (AID 743084).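 Note: cells stimulated with testosterone during compound exposure; nearly all actives have a fitted effect of over 55% in size.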
Assay [2] concerns the target Aryl hydrocarbon receptor (Homo sapiens) (UniProt P35869). The assay is described as follows: qHTS assay to identify small molecule that activate the aryl hydrocarbon receptor (AhR) signaling pathway (AID 743085).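 For activation: HG2L7.5c1 human HepG2 liver cells with stably integrated DRE-driven firefly reporter; series mostly up to about 70 µM.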 Note: nearly all actives have a fitted effect of over 15% in size. Note: potency is the fitted concentration of half-maximal effect. The gist of the method: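 Reporter assay in engineered HepG2 line HG2L7.5c1, whose plasmid carries twenty dioxin responsive elements upstream of firefly luciferase. Treatment lasted 24 h at 37C; ONE-Glo luminescence gauged induction.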
(Quantitative high-throughput screening tests each substance at several concentrations.)

The nature of assay [3]: qHTS assay to identify small molecule that activate the aryl hydrocarbon receptor (AhR) signaling pathway - cell viability counter screen (AID 743086).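 Note: HepG2 liver cells carrying the AhR DRE luciferase reporter; series mostly up to about 70 µM; nearly all actives have a fitted effect of over 45% in size.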 A digest of the protocol:
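HepG2-AhR-luc (HG2L7.5c1) cells, 4000/well, were preincubated 5 h at 37C, exposed to compound in qHTS format for 24 hr at 37C, then given CellTiter-Fluor for 30 min; viability was read as fluorescence in the reporter wells.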

For assay [4], the target named is Peroxisome proliferator-activated receptor gamma (Homo sapiens) (UniProt P37231). The assay is described as follows: qHTS assay to identify small molecule agonists of the peroxisome proliferator-activated receptor gamma (PPARg) signaling pathway (AID 743094; active = well fitted activation curve with a large enough effect in the signal ratio in the repeat runs, not every such curve was filed as active; the % refers to the signal ratio). A digest of the protocol:
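HEK293H PPARg-bla cells, 5 h settle at 37C/5% CO2; compound (DMSO) 17 h, 37C; B/G FRET substrate 1 h RT; fluorescence intensity read-out. qHTS format.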

The target is the same in assay [5]. The assay is described as follows: qHTS assay to identify small molecule antagonists of the peroxisome proliferator-activated receptor gamma (PPARg) signaling pathway (AID 743191; calls by dose curve; note: series mostly up to about 63 µM; nearly all actives have a fitted effect of over 30% in size). A digest of the protocol:
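GeneBLAzer PPARg UAS-bla HEK293H cells carrying a UAS-driven beta-lactamase reporter were plated at 3000 cells/well, preincubated 5 h at 37C, then given compound for 17 h at 37C; LiveBLAzer B/G FRET substrate was read after 1 h at room temperature.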

Assay [6] in a line: qHTS assay to identify small molecule antagonists of the peroxisome proliferator-activated receptor gamma (PPARg) signaling pathway - cell viability counter screen (AID 743194). Note: nearly all actives have a fitted effect of over 55% in size. A digest of the protocol: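 PPARg-UAS-bla HEK293H cells were plated, rested 5 h at 37 C, then treated with compounds plus rosiglitazone (50 nM final) for 17 h at 37 C; viability was then read by CellTiter-Glo luminescence after 30 min at room temperature.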

Assay [7] can be described thus: qHTS assay for small molecule agonists of the antioxidant response element (ARE) signaling pathway (AID 743202; active = well fitted activation curve with a large enough effect in the signal ratio in the repeat runs, not every such curve was filed as active; the % refers to the signal ratio). A digest of the protocol: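 Steps: seed ARE-bla HepG2 cells (2,000/well); incubate 5 h at 37 C; add compounds by pin tool; incubate 16 h at 37 C; add FRET substrate; read fluorescence after 2 h at RT.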
Assay [8] can be described thus: qHTS assay for small molecule agonists of the antioxidant response element (ARE) signaling pathway - cell viability counter screen (AID 743203; calls by dose curve; note: nearly all actives have a fitted effect of over 55% in size). The gist of the method: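 Luminescence read-out (CellTiter-Glo, 30 min at room temperature) measured cell viability in the same wells as the ARE beta-lactamase reporter. HepG2 ARE-bla cells were treated with compounds for 16 hrs at 37C/5% CO2.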

Assay [9] is described as follows: qHTS assay for small molecule activators of the heat shock response signaling pathway - cell viability counter screen (AID 743209). Note: nearly all actives have a fitted effect of over 50% in size. The gist of the method:
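HSE-bla HeLa; 1500 cells/well; overnight 37 C, 5% CO2; compound 5 h 37 C; LiveBLAzer B/G substrate 2.5 h RT; CellTiter-Glo 30 min RT; luminescence.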

Assay [10] can be described thus: qHTS assay for small molecule activators of the heat shock response signaling pathway (AID 743210; active = well fitted activation curve with a large enough effect in the signal ratio in the repeat runs, with a control signal flat, not every such curve was filed as active; the % refers to the signal ratio;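 note: HeLa cells with beta-lactamase reporter driven by heat shock elements; series mostly up to about 63 µM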). The gist of the method:
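Activation of heat shock element-controlled beta-lactamase expression is measured in HeLa cells by LiveBLAzer FRET fluorescence, with compound exposure lasting 5 h at 37 C and substrate loading 2.5 h at room temperature.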

The nature of assay [11]: qHTS assay to identify small molecule agonists of the peroxisome proliferator-activated receptor delta (PPARd) signaling pathway - cell viability counter screen (AID 743211). Note: nearly all actives have a fitted effect of over 55% in size. A digest of the protocol: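 Multiplexed format: after the 2 h room-temperature LiveBLAzer B/G FRET step, CellTiter-Glo was added to the same wells. Luminescence after 30 min gave cell viability; compound exposure was 17 h at 37C.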

For assay [12], the target named is Peroxisome proliferator-activated receptor delta (Homo sapiens) (UniProt Q03181). Nature of the assay: qHTS assay to identify small molecule agonists of the peroxisome proliferator-activated receptor delta (PPARd) signaling pathway (AID 743212; calls by dose curve). A digest of the protocol: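 Cells expressing a UAS-driven beta-lactamase reporter (PPARd-bla HEK293H) were given test compounds after a 5 h settle and kept at 37 C. Reporter activity was then measured as FRET fluorescence using LiveBLAzer B/G substrate.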

Assay [13] shares this target. Nature of the assay: qHTS assay to identify small molecule antagonists of the peroxisome proliferator-activated receptor delta (PPARd) signaling pathway (AID 743215; active = well fitted inhibition curve with a large enough effect in the signal ratio in the repeat runs, not every such curve was filed as active; the % refers to the signal ratio;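 note: cells stimulated with agonist L165041 at 300 nM final during compound exposure; series mostly up to about 62 µM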). The gist of the method: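 HEK293H GeneBLAzer PPARd UAS-bla reporter cells; cpd + L165041 300 nM final, 17 h 37 C; LiveBLAzer B/G FRET substrate 2 h RT; fluorescence intensity read-out. Antagonist mode.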

In assay [14] the target is Bile acid receptor (Homo sapiens) (UniProt Q96RI1). Nature of the assay: qHTS assay to identify small molecule antagonists of the farnesoid-X-receptor (FXR) signaling pathway (AID 743217; active = well fitted inhibition curve with a large enough effect in the signal ratio in the repeat runs, not every such curve was filed as active; the % refers to the signal ratio). A digest of the protocol: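 Read-out: beta-lactamase FRET fluorescence (LiveBLAzer B/G substrate, 2 h, room temperature) in GeneBLAzer FXR-UAS-bla HEK 293T cells. Compounds were co-dosed with 50 uM chenodeoxycholic acid (final) and incubated 16 h at 37 °C.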

Assay [15] in a line: qHTS assay to identify small molecule agonists of the farnesoid-X-receptor (FXR) signaling pathway - cell viability counter screen (AID 743218). Note: nearly all actives have a fitted effect of over 45% in size. A digest of the protocol:
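Luminescence from CellTiter-Glo, read after 30 min at RT, reports viability of GeneBLAzer FXR-UAS-bla HEK 293T cells treated 16 h with compounds in the wells used for the beta-lactamase reporter.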

The target in assay [16] is Bile acid receptor (Homo sapiens) (UniProt Q96RI1). Nature of the assay: qHTS assay to identify small molecule agonists of the farnesoid-X-receptor (FXR) signaling pathway (AID 743220; active = well fitted activation curve with a large enough effect in the signal ratio in the repeat runs, not every such curve was filed as active; the % refers to the signal ratio). A digest of the protocol:
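FXR-UAS-bla HEK 293T cells carrying a UAS-driven beta-lactamase reporter were plated for 5 h at 37C/5% CO2, then exposed to DMSO-dissolved Tox21 10K compounds for 16 h at 37C. A LiveBLAzer B/G FRET substrate was loaded for 2 h at room temperature before fluorescence reading.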

The nature of assay [17]: qHTS assay to identify small molecule antagonists of the farnesoid-X-receptor (FXR) signaling pathway - cell viability counter screen (AID 743221; active = well fitted cell-killing curve with a large enough effect in the repeat runs, not every such curve was filed as active; note: nearly all actives have a fitted effect of over 50% in size). A digest of the protocol: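 CellTiter-Glo, 30 min RT, luminescence; same wells as the LiveBLAzer FRET read. Cells: FXR-UAS-bla HEK 293T. Treatment: compound with chenodeoxycholic acid 50 uM final, 16 h at 37 C.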
Assay [18] in a line: qHTS assay to identify small molecule antagonists of the peroxisome proliferator-activated receptor delta (PPARd) signaling pathway - cell viability counter screen (AID 743213). Note: nearly all actives have a fitted effect of over 50% in size. The gist of the method: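 PPARd-bla HEK293H cells (3000/well) got compound plus 300 nM L165041 agonist for 17 h at 37 C. Viability in the same wells came from CellTiter-Glo luminescence after 30 min at room temperature.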

In assay [19] the target is Vitamin D3 receptor (Homo sapiens) (UniProt P11473). The assay is described as follows: qHTS assay to identify small molecule agonists of the vitamin D receptor (VDR) signaling pathway (AID 743222; calls by dose curve). A digest of the protocol: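 Beta-lactamase reporter readout (LiveBLAzer B/G FRET, 2 h RT) in VDR-bla cells after 16 h compound treatment at 37C, 5% CO2; cells pre-incubated 4 h before pin transfer of DMSO solutions.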

Assay [20] has the same target. The assay is described as follows: qHTS assay to identify small molecule antagonists of the vitamin D receptor (VDR) signaling pathway (AID 743223; active = well fitted inhibition curve with a large enough effect in the signal ratio in the repeat runs, not every such curve was filed as active; the % refers to the signal ratio). A digest of the protocol:
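After VDR-bla cells are plated and left 4 h at 37C, DMSO-dissolved compounds and 3 nM (final) calcitriol agonist are added. Incubation continues 16 h at 37C; FRET beta-lactamase substrate then develops 2 h at room temperature.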

Structures are written as SMILES. Results filed as inconclusive are left out. Where a structure was tested more than once in an assay, its records may differ in their call. Activity calls are given as the source filed them. Unless noted, calls come from the whole dose curve; as a rule, active = well fitted curve in the direction sought with a large enough effect in the repeat runs; inconclusive = weak or mixed curves; inactive = no such curve, though single readings can be large; an effect the other way counts as inactive or inconclusive.

Peroxisome proliferator-activated receptor gamma (Homo sapiens), sequence (P37231 whole entry, looked up): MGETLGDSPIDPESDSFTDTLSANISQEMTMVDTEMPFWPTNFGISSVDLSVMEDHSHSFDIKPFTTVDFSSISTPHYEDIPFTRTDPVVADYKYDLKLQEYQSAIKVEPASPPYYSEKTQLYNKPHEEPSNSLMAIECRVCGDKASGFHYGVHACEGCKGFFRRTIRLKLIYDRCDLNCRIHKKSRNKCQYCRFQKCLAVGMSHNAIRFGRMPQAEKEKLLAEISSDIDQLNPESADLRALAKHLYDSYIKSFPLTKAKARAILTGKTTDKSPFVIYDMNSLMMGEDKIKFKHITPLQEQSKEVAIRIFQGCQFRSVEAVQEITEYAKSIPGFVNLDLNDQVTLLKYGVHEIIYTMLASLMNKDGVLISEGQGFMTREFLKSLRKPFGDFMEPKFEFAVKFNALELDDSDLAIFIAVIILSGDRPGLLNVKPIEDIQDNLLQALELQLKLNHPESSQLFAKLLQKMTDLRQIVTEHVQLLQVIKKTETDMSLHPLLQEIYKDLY
Aryl hydrocarbon receptor (Homo sapiens), sequence (P35869 whole entry, looked up): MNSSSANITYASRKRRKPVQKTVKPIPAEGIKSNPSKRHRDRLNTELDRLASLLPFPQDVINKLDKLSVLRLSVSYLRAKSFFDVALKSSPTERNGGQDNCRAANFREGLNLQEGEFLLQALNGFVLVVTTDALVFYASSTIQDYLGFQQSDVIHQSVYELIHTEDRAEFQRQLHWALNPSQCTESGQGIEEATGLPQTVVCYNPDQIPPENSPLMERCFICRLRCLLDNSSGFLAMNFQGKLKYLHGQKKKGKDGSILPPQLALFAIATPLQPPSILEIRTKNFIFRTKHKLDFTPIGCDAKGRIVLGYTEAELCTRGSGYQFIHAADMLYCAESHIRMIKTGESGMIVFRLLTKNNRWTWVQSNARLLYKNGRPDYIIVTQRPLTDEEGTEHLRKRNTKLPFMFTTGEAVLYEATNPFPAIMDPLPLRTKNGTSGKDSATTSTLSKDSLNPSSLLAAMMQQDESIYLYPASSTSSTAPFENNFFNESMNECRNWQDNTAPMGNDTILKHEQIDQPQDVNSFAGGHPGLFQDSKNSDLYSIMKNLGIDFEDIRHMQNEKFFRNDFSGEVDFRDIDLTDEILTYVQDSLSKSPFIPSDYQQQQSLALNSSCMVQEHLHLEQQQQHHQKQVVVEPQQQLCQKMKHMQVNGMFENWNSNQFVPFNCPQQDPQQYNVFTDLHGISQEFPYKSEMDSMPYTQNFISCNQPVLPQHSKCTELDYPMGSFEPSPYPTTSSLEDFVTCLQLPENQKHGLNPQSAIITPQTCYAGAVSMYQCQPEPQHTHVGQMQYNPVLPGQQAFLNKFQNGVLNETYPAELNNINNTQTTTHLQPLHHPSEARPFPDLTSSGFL
Bile acid receptor (Homo sapiens), sequence (Q96RI1 whole entry, looked up): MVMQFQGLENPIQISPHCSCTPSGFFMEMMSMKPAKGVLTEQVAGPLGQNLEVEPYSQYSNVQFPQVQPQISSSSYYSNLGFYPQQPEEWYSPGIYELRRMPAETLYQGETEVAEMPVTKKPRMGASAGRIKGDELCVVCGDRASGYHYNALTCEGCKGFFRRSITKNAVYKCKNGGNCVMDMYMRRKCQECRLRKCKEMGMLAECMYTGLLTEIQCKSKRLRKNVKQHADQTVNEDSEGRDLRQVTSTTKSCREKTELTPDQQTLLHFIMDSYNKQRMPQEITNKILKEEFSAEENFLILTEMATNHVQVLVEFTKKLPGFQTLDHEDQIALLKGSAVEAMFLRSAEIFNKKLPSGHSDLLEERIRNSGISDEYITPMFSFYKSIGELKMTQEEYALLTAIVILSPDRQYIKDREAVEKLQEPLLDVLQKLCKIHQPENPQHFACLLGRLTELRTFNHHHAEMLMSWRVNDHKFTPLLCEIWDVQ
Vitamin D3 receptor (Homo sapiens), sequence (P11473 whole entry, looked up): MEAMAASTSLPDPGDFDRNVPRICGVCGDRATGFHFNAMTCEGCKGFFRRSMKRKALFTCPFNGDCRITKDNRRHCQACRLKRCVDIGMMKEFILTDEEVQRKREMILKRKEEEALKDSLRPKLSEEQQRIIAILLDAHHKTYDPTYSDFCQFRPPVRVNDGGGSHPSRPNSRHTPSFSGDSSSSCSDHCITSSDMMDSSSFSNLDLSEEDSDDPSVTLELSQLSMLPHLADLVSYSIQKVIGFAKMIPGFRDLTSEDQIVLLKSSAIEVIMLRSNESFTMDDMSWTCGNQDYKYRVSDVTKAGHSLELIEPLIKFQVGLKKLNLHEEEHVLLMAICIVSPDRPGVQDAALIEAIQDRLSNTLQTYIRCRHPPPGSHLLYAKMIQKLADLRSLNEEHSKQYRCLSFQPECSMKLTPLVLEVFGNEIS
Peroxisome proliferator-activated receptor delta (Homo sapiens), sequence (Q03181 whole entry, looked up): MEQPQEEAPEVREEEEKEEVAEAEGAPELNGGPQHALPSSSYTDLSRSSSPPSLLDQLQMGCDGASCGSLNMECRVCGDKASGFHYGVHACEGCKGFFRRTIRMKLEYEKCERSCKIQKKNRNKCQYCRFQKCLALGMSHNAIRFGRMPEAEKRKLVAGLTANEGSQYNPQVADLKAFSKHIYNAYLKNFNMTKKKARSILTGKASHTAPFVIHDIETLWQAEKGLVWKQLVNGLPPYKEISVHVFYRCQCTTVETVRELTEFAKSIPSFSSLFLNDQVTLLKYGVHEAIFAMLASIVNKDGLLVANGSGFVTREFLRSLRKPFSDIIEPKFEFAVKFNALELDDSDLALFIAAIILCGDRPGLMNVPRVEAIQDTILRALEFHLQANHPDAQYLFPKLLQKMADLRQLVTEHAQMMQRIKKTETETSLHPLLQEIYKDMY

Take `Nc1ccccc1[N+](=O)[O-]`: the Potency entry in assay [1], in [2], in assay [7], in assay [10], in assay [13] and in assay [15] was “inactive” in each case. Besides, the Potency entry in [17] was “inactive”. The call in assay [3], in assay [4], in assay [5], in assay [6], in assay [8] and in assay [9] was inactive. In addition, the compound was classed as inactive in [11], in assay [12], in assay [14] and in assay [16].

On to `Cc1ccc2oc(=O)ccc2c1`, for which the Potency result in [1], in assay [2], in assay [7], in [10], in assay [13] and in assay [15] was “inactive” throughout. Besides, the compound was classed as inactive in [3], in [4], in assay [5], in assay [6], in assay [8] and in [9]. Besides, the call in assay [11], in assay [12], in assay [18], in [14], in [16] and in [19] was inactive. Besides, in assay [20], the outcome was inactive.

As for `CCCCCCCCCCCCCCCO`, the Potency result in assay [1], in assay [2], in assay [7], in assay [10], in [13] and in assay [15] was “inactive” in each case. Further, the Potency result in assay [17] is “inactive”. Further, the compound was classed as inactive in assay [3], in [4], in [5], in assay [6], in [8] and in assay [9]. Moreover, the compound was classed as inactive in [11], in assay [12], in assay [18], in [14], in [16] and in [19]. Besides, the compound was called inactive in [20].

As for `CC(=O)c1ccccc1`, the Potency result in assay [1], in assay [2], in assay [7], in assay [10], in assay [13] and in [15] was “inactive” in each case. Further, the Potency result in assay [17] was “inactive”. In addition, the compound was called inactive in assay [3], in assay [4], in assay [5], in assay [6], in [8] and in [9]. Also, the outcome in assay [11] and in assay [12] was inactive.

With `CC(=O)CC(=O)Nc1ccccc1C`, the Potency result in [1], in [2], in assay [7], in assay [10] and in assay [15] was “inactive” each time. The compound was classed as inactive in assay [3], in [4], in assay [5], in assay [6], in assay [8] and in assay [9]. The outcome in assay [11], in [18], in assay [19] and in assay [20] was inactive.

Turning to `O=C(O)c1cc(C(=O)O)cc(S(=O)(=O)O)c1`, the Potency entry in assay [1], in assay [2], in [7], in assay [10], in assay [13] and in assay [15] was “inactive” each time. Further, in assay [17], the Potency entry is “inactive”. Besides, the outcome in assay [3], in assay [4], in assay [5], in assay [6], in assay [8] and in [9] was inactive. In addition, the outcome in assay [11], in assay [12], in [18], in assay [14], in [16] and in [19] was inactive. Moreover, in [20], the compound was called inactive.

As for `CN(C)CCOCCN(C)C`, the Potency result in [1], in [7], in assay [10], in assay [13], in assay [15] and in [17] was “inactive” throughout. Moreover, the Potency in assay [2] was 62.3 µM (active) and inactive. Besides, the compound was classed as inactive in assay [3], in assay [4], in assay [6], in assay [8], in [9] and in assay [11]. In addition, the result in [12], in assay [14], in assay [16], in assay [19] and in [20] was inactive.

Regarding `O=S1(=O)CC=CC1`, the Potency result in [1], in assay [2], in assay [7], in assay [10], in assay [13] and in [15] was “inactive” in each case. Also, the result in assay [3], in [4], in assay [6], in assay [8], in assay [9] and in assay [11] was inactive. Further, the compound was classed as inactive in [12], in [18], in [19] and in assay [20].

Source of the values: PubChem BioAssay (Tox21).
